# According to PubChem BioAssay (NCATS):
# Inconclusive results are not listed. A call without a number means that no potency is given here. Active and inactive are the calls of the source. Calls come from the whole dose curve.
# Assay: Cytotoxicity counterscreen for inhibitors of SARS-CoV-2 cell entry (AID 1645845); note: nearly all actives have a fitted effect of over 50% in size
# Conditions: cell viability (SARS-CoV-2 entry assay cells); series mostly up to 57.1 µM
# Procedure, shortened: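 Counterscreen run in the same HEK293-ACE2 line as the pseudotyped-particle entry assay, without particles. Viability after 48 h at 37 C was read as ATP luminescence, scaled between cell-containing and cell-free wells.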
# Potency is the fitted concentration of half-maximal effect.
row,Structure (SMILES),Potency
1,C#CC(C)(CC)OC(=O)c1ccccc1C(=O)O (configuration not stated),inactive
2,Nc1ccccc1NC(=O)c1ccc(CNC(=O)OCc2cccnc2)cc1,inactive
3,O=C(O)CCC1CCC(c2cc(F)ccc2F)(S(=O)(=O)c2ccc(Cl)cc2)CC1 (configuration not stated),inactive
4,CC(=O)NC(C)c1ccc(Oc2ccc(OC(C)C)cc2)cc1 (configuration not stated),inactive
5,Cc1cn(-c2cc(NC(=O)c3ccc(C)c(Nc4nccc(-c5cccnc5)n4)c3)cc(C(F)(F)F)c2)cn1,inactive
6,Cc1nc(N)sc1-c1ccnc(Nc2ccc(N3CCOCC3)cc2)n1,3.16 µM (active)
7,Cc1c(C)c2c(c(C)c1OC(=O)c1cccnc1)CC[C@@](C)(CCC[C@H](C)CCC[C@H](C)CCCC(C)C)O2,inactive
8,Clc1ccc2ncc(-c3cccc(NC4CNC4)n3)n2c1,inactive
9,COc1ccc(CC2SC(=O)NC2=O)cc1C(=O)NCc1ccc(C(F)(F)F)cc1 (configuration not stated),inactive
10,N[C@H]1C(O)O[C@H](CO)[C@@H](O)[C@@H]1O (some centres not stated),inactive
11,COc1cc2ncnc(-n3nc(-c4ccccn4)nc3N)c2cc1OC,inactive
12,O=C(Nc1ccc(OC(F)(F)F)cc1)c1sccc1NCc1ccnc2ccccc12,inactive
13,CCc1c(C)[nH]c2c1C(=O)C(CN1CCOCC1)CC2 (configuration not stated),inactive
14,C=CCNC(N)=S,inactive
15,C#Cc1cccc(Nc2ncnc3cc(OC)c(OCCCCCCC(=O)NO)cc23)c1,10 µM (active)
16,CC(C)(C)C(=O)Oc1ccc2c(c1)nc(NC(=O)c1cccc([N+](=O)[O-])c1)n2CCCO,inactive
17,C/C(=C1\CCOC(=O)S1)N(C=O)Cc1cnc(C)nc1N,inactive
